Source: PubChem BioAssay (NCATS)
“And” between values parts separate entries of the source, which are not always exact repeats. Equal values may be shown once. Inconclusive results are not listed. The source made the active and inactive calls. Unless noted, calls follow the shape of the dose curve; as a rule, active = well fitted curve in the direction sought with a large enough effect; inconclusive = small, poorly fitted or top-dose-only effect, or another doubt; inactive = no such curve, though single readings can be large; an effect the other way counts as inactive or inconclusive.

Columns and labels:
[1] = AP1 Signaling Pathway (AID 357; active = well fitted curve in either direction with a large enough effect, not every such curve was filed as active; also: % is scaled to controls: 0 for no effect and ±100 for the full control effect); details: ME-180 AP-1-bla reporter, EGF-induced, beta-lactamase ratio, 5 h
How it was run: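 ME-180 cells with beta-lactamase reporter under AP-1 response element, stimulated with EC50 EGF; compounds tested in titration series, 5 h at 37 °C. CCF4 substrate added 2.5 h at room temperature; 460/530 nm emission ratio gave %activity and AC50.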

[2] = NFAT Signaling Pathway (AID 444; active = well fitted curve in either direction with a large enough effect, not every such curve was filed as active;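 also: carbachol stimulus at about its EC50 of 1 µM final; % is scaled to controls: 0 for no effect and ±100 for the full control effect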); details: Jurkat NFAT-bla M1, carbachol, beta-lactamase ratio, 5 h; at 17.2 µM (top of the series)
How it was run: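 Jurkat cells carrying an NFAT-driven β-lactamase reporter and co-transfected muscarinic M1 receptor were treated with compound plus carbachol (1 uM final, an EC50 level) for 5 h at 37 °C. CCF4 loading followed for 1 h at RT; 460/530 nm ratio gave %activity.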

[3] = Stat Signaling Pathway (AID 446; active = well fitted curve in either direction with a large enough effect, not every such curve was filed as active;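 also: ME-180 cervical cancer cells given 40 pM IL-6 alongside compound; SIE-controlled beta-lactamase reporter measured as 460/530 nm FRET emission ratio; % is scaled to controls: 0 for no effect and ±100 for the full control effect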); details: ME-180 SIE beta-lactamase reporter, IL-6 stimulated, 5 h
How it was run: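 ME-180 SIE-bla cells; overnight plating; cpd + IL-6 40 pM, 5 h, 37 C; LiveBLAzer 2.5 h RT; 460/530 nm emission ratio. Normalized to 300 pM IL-6 and 125 nM JAK inhibitor controls.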

[4] = molecular target: Glucocorticoid receptor (Homo sapiens) (UniProt P04150); assay: GR-GFP Redistribution (AID 450;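 active = compounds whose dose series gives a full or clear partial fitted curve of increased nuclear translocation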; also: potency is read from the fitted curve at half-maximal effect); details: U2OS GR-GFP nuclear translocation, laser cytometry, 2 h
Sequence of Glucocorticoid receptor (Homo sapiens) (P04150 whole entry, looked up, the tested form may be a part): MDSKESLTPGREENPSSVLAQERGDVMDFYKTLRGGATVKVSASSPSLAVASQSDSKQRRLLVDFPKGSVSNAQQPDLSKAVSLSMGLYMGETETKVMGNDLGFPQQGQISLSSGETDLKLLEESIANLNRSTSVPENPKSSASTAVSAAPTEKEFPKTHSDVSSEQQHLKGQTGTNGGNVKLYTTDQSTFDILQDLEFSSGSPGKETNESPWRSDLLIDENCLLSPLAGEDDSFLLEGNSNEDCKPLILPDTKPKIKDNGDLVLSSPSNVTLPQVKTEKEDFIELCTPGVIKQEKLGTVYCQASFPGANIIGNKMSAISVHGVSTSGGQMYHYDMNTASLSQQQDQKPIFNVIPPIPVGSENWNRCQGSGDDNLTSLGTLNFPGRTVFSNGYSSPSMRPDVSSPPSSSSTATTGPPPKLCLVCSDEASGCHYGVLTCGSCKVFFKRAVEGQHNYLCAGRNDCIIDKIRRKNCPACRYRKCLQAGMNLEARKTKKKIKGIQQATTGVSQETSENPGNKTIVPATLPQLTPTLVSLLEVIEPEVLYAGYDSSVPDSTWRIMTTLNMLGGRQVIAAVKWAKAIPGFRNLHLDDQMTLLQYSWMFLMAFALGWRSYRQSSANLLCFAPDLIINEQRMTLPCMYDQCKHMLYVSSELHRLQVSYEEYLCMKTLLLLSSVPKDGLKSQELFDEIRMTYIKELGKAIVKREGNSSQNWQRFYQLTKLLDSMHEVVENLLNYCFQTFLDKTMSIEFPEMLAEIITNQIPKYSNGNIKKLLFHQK

[5] = molecular target: Glucocorticoid receptor (Homo sapiens) (UniProt P04150); assay: GR-EFC Redistribution (AID 451; calls by dose curve; also: potency is read from the fitted curve at half-maximal effect); details: CHO-K1 GR-EFC translocation, beta-gal luminescence, 2 h
How it was run: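 CHO-K1 cells stably expressing nuclear-localized β-gal enzyme acceptor and GR fused C-terminally to the enzyme donor fragment; ligand-driven nuclear translocation restores β-gal by complementation. Compounds titrated up to 46 uM final, 2 h at 37 °C; luminescence read.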

[6] = molecular target: 3',5'-cyclic-AMP phosphodiesterase 4B (Homo sapiens) (UniProt Q07343); assay: qHTS Assay for Inhibitors of PDE-IV (AID 607; active = well fitted activation curve with a large enough effect in the main read-out, with a control signal flat, not every such curve was filed as active; also: % of control where 0% means no effect)
Sequence of 3',5'-cyclic-AMP phosphodiesterase 4B (Homo sapiens) (Q07343 whole entry, looked up): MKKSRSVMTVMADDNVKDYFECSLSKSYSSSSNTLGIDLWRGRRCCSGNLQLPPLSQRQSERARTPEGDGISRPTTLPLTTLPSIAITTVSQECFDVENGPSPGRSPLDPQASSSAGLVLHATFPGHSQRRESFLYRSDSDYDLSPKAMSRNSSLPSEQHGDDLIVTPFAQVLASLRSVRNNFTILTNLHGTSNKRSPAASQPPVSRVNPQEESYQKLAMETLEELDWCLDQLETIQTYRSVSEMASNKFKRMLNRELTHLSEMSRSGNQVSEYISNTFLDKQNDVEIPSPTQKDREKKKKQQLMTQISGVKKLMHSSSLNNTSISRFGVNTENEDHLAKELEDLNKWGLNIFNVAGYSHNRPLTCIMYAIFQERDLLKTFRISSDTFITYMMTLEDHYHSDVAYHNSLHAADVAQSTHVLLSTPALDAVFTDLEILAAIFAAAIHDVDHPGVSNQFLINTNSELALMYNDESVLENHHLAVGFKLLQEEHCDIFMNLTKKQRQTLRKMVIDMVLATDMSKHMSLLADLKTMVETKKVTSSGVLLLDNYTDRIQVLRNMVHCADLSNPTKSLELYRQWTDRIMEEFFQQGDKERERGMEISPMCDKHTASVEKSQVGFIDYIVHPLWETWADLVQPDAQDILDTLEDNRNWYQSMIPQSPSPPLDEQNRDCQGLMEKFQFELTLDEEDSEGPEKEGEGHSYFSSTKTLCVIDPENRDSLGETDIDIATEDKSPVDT
How it was run: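 ACTOne HEK293 cells carry a modified cAMP-gated CNG channel and express endogenous PDE4; plated 1000 cells/well, compounds up to 22.9 uM final. Membrane-potential dye fluorescence (ex 535/em 590) was read; parental cells received 10 uM forskolin + 100 uM RO 20-1724.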

[7] = qHTS Assay for Lipid Storage Modulators (AID 1519; calls by dose curve); details: Drosophila S3 cells, BODIPY lipid droplet/cell ratio, laser cytometry, cells loaded with oleic acid
How it was run: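 Cells seeded at 5,000 per well were treated with compounds over a concentration series and loaded with oleic acid (400 uM, as added). Lipid droplet fluorescence (488 nm excitation, 500-530 nm channel) was read by laser-scanning cytometry and normalized to 20 uM Triacsin C.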

[8] = molecular target: Ubiquitin carboxyl-terminal hydrolase 1 (Homo sapiens) (UniProt O94782); assay: Inhibitors of USP1/UAF1: Pilot qHTS (AID 504865);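 also: rhodamine fluorescence freed from ubiquitin-rhodamine substrate followed over time; top concentration of the series differs between compounds; % is scaled to controls: 0 for no effect and ±100 for the full control effect; nearly all actives have a fitted effect of over 35% in size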
How it was run: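 Enzyme-free wells gave the negative control, while test wells held 1nM USP1/UAF1 preincubated with compound for 15 min at room temperature. Ub-Rho at 150nM final started the reaction, and fluorescence at 480/540 nm was recorded kinetically.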

[9] = molecular target: DNA dC->dU-editing enzyme APOBEC-3G (Homo sapiens) (UniProt Q9HC16); assay: qHTS for inhibitors of Vif-A3G interactions: Validation (AID 588379); also: 0% is about no effect
Sequence of DNA dC->dU-editing enzyme APOBEC-3G (Homo sapiens) (Q9HC16 whole entry, looked up): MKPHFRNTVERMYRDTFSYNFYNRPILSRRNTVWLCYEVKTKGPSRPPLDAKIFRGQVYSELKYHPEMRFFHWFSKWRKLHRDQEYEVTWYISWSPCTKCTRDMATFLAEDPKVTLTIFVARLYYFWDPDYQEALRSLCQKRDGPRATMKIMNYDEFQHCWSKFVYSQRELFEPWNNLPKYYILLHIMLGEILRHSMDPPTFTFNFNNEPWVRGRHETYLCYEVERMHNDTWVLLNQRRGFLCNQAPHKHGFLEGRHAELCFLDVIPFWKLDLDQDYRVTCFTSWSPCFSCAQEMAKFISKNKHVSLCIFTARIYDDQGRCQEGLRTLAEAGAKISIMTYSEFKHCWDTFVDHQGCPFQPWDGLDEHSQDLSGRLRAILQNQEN
How it was run: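 HeLa cells stably expressing Vif and A3G-eYFP, 700 cells/well, incubated overnight at 37 deg C, then exposed to compound overnight at 37 deg C. Inhibition of Vif-mediated degradation read as increased yellow fluorescence (Ex 488/Em 500-530) by laser-scanning cytometry.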

[10] = tested on: Zika virus NS2B-NS3 protease; assay: Primary screen GU AMC qHTS for Zika virus inhibitors (AID 1347154);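 also: 0% = no-inhibitor control and -100% = no-enzyme control; nearly all actives have a fitted effect of over 70% in size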
How it was run: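 Unlinked Zika NS2B hydrophilic domain/NS3 protease domain noncovalent complex (25 nM final) in 10 mM Tris-HCl pH 8.0, 0.01% Tween 20, with AMC peptide substrate. Fluorescence (ex 340, em 450 nm) change over 15 min, room temperature; percent inhibition fitted to 4-parameter Hill equation.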

[11] = Primary qHTS for small molecule stabilizers of the endoplasmic reticulum resident proteome: Secreted ER Calcium Modulated Protein (SERCaMP) assay (AID 1508630); also: % is scaled to controls: 0 for no effect and ±100 for the full control effect
How it was run: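 GLuc-SERCaMP-expressing SH-SY5Y cells, pretreated 16 h with compound, are challenged with thapsigargin to empty ER calcium stores; after 4 h, coelenterazine is added directly to the medium and luminescence is imaged.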

[12] = molecular target: Rap guanine nucleotide exchange factor 3 (Homo sapiens) (UniProt O95398); assay: Confirmatory qHTS for antagonist of cAMP-regulated guanine nucleotide exchange factor 3 (EPAC1) (AID 1645880);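 also: plate controls were DMSO only for no effect and full effect of the ATA control for full effect; nearly all actives have a fitted effect of over 55% in size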
Sequence of Rap guanine nucleotide exchange factor 3 (Homo sapiens) (O95398 whole entry, looked up): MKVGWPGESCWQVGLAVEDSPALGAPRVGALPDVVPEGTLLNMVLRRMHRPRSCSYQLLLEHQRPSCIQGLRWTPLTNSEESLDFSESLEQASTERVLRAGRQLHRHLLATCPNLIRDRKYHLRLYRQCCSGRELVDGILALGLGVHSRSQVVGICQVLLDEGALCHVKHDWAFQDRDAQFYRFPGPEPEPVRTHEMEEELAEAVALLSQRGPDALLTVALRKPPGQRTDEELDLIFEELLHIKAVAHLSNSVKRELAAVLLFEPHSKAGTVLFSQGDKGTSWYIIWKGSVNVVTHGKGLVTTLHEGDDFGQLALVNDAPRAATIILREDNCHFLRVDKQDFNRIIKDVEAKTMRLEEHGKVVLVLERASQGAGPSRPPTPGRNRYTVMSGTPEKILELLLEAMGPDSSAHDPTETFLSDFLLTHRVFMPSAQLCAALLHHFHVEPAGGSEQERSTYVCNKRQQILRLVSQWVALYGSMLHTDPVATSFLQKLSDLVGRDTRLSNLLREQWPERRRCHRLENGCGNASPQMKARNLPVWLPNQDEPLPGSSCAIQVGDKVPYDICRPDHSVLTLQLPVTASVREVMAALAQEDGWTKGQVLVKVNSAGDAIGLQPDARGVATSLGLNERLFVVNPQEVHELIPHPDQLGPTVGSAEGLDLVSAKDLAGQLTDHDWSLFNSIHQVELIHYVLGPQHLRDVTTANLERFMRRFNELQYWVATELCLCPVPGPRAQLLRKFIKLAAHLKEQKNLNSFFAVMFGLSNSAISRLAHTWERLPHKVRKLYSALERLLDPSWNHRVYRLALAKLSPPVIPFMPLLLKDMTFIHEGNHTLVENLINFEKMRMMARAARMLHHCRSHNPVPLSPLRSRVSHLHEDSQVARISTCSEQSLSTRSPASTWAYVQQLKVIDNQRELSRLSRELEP
How it was run: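 Nucleotide exchange uses 100 nM EPAC1, 250 nM RAP1B-BODIPY-GDP and 50 uM GDP, with compounds in a concentration-titration series. After 5 min at room temperature, fluorescence (480 nm ex/540 nm em) is read every 5 min for 30 min. Data are normalized to control ATA and DMSO.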

[13] = molecular target: Rap guanine nucleotide exchange factor 3 (Homo sapiens) (UniProt O95398); assay: Confirmatory qHTS for agonist of cAMP-regulated guanine nucleotide exchange factor 3 (EPAC1) (AID 1645881);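 also: EPAC1 catalysed release of BODIPY-GDP from Rap1B seen as fluorescence loss; 100% = effect of cAMP agonist control; nearly all actives have a fitted effect of over 75% in size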
[14] = molecular target: Rap guanine nucleotide exchange factor 4 (Homo sapiens) (UniProt Q8WZA2); assay: Confirmatory qHTS for agonist of cAMP-regulated guanine nucleotide exchange factor 4 (EPAC2) (AID 1645884);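 also: nucleotide exchange releases bodipy-GDP from Rap1 and this lowers its fluorescence; % is scaled to controls: 0 for no effect and ±100 for the full control effect; nearly all actives have a fitted effect of over 65% in size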
Sequence of Rap guanine nucleotide exchange factor 4 (Homo sapiens) (Q8WZA2 whole entry, looked up): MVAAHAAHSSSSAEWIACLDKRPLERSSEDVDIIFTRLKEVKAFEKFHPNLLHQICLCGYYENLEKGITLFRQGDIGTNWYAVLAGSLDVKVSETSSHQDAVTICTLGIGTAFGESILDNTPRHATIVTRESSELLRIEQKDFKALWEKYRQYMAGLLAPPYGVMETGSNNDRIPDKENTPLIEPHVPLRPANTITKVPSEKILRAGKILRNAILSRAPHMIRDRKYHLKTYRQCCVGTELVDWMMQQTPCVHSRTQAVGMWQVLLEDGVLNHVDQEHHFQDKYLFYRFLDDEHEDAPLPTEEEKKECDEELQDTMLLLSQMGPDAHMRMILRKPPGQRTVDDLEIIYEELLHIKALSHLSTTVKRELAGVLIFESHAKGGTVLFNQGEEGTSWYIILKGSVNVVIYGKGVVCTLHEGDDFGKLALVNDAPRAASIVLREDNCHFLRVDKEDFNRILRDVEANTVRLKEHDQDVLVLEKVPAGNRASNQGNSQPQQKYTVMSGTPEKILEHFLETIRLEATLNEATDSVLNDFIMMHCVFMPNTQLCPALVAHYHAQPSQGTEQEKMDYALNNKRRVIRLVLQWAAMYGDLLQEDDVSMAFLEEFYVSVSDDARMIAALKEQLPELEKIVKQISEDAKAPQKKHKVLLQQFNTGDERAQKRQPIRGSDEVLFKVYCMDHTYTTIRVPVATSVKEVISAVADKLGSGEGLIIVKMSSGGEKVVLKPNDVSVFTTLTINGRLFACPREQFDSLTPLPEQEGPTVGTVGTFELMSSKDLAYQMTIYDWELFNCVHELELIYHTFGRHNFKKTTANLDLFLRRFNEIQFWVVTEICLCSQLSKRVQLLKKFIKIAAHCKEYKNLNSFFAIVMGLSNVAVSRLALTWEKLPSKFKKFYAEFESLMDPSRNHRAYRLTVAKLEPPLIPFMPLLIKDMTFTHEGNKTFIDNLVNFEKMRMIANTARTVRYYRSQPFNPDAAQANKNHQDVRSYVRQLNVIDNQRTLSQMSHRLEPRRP

[15] = molecular target: Rap guanine nucleotide exchange factor 4 (Homo sapiens) (UniProt Q8WZA2); assay: Confirmatory qHTS for antagonist of cAMP-regulated guanine nucleotide exchange factor 4 (EPAC2) (AID 1645885); also: % is scaled to controls: 0 for no effect and ±100 for the full control effect; nearly all actives have a fitted effect of over 25% in size
[16] = molecular target: Cytochrome P450 1A2 (Homo sapiens) (UniProt P05177); assay: p450-cyp1a2 (AID 410; calls by dose curve;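 also: -100% = full effect of reference inhibitor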)
Sequence of Cytochrome P450 1A2 (Homo sapiens) (P05177 whole entry, looked up): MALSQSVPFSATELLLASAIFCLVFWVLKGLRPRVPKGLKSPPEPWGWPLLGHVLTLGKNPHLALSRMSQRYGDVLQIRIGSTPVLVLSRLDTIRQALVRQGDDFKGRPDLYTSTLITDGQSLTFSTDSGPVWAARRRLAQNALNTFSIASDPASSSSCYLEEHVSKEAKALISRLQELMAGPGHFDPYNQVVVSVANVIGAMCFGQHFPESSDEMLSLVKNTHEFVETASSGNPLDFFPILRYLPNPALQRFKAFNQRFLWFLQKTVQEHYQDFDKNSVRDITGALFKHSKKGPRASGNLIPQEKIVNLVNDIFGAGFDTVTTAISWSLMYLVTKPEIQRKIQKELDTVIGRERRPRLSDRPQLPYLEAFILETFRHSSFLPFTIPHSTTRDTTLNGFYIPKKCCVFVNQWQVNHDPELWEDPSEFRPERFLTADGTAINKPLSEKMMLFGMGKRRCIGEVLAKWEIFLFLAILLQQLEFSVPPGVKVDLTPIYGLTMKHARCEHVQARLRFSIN
How it was run: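 Human CYP1A2 (20nM) demethylated Luciferin-ME at its Km (100uM) in 100mM KPO4. After 10 min compound preincubation, NADPH regeneration ran the reaction 60 min at room temperature. Luciferin was read by luminescence, normalized to 57 uM furafylline.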

[17] = molecular target: Mitogen-activated protein kinase 10 (Mus musculus) (UniProt Q61831); assay: JNK3 AlphaScreen Assay (AID 530; active = well fitted curve in either direction with a large enough effect, not every such curve was filed as active)
How it was run: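 JNK3 came from HepG2 lysates pre-activated with IL-1beta and TNF-alpha and phosphorylated biotinylated GST-cJun (1-79) at 10 uM ATP, pH 7.6, room temperature. Compounds were titrated. AlphaScreen signal used anti-phospho-cJun (Ser73) antibody.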

[18] = molecular target: Guanine nucleotide-binding protein G(i) subunit alpha-1 (Homo sapiens) (UniProt P63096); assay: qHTS Assay for Inhibitors of RGS12 GoLoco Motif Activity (Green Fluorophore) (AID 879);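 also: 0% = labeled peptide with Gαi1 and full inhibition = labeled peptide alone without protein; negative values mean loss of peptide binding seen as reduced polarization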
How it was run: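 Fluorescence polarization assay: 50 nM Gαi1 with 10 nM FITC-labeled RGS12 GoLoco peptide in 10 mM Tris pH 7.5, 150 mM NaCl, 0.1 mM GDP, 0.05% NP40, 10 min at room temperature with compound.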

[19] = molecular target: Cytochrome P450 2C9 (Homo sapiens) (UniProt P11712); assay: qHTS Assay for Inhibitors and Substrates of Cytochrome P450 2C9 (AID 883); also: % is scaled to controls: 0 for no effect and ±100 for the full control effect; nearly all actives have a fitted effect of over 60% in size
How it was run: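 CYP2C9 deoxyluciferin hydroxylation, 37C, 60 min with NADPH regeneration; 10nM enzyme, 100uM Luciferin-H (KM). Glo detection reagent stopped reaction; luminescence normalized to sulphaphenazole (57uM) full inhibition.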

[20] = molecular target: Cytochrome P450 3A4 (Homo sapiens) (UniProt P08684); assay: qHTS Assay for Inhibitors and Substrates of Cytochrome P450 3A4 (AID 884); also: % is scaled to controls: 0 for no effect and ±100 for the full control effect; nearly all actives have a fitted effect of over 50% in size
How it was run: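 20 nM human CYP3A4 with 25 uM Luciferin-PPXE (at KM) in 200 mM KPO4, preincubated 10 min with compound; NADPH regeneration started a 60 min RT reaction. Luciferin detected by luminescence, normalized to 57 uM ketoconazole as full inhibition.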

[21] = molecular target: Cytochrome P450 2D6 (Homo sapiens) (UniProt P10635); assay: qHTS Assay for Inhibitors and Substrates of Cytochrome P450 2D6 (AID 891);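 also: luciferin methyl ether substrate demethylated by CYP2D6 with NADPH regeneration; % is scaled to controls: 0 for no effect and ±100 for the full control effect; nearly all actives have a fitted effect of over 60% in size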
How it was run: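 Human CYP2D6 (5 nM) with 30 uM Luciferin-ME EGE (at Km) in 100 mM KPO4, compound preincubated 10 min, then NADPH regeneration system for 60 min at room temperature. Luciferin read by luminescence; normalized to 1.43 uM quinidine.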

[22] = molecular target: Cytochrome P450 2C19 (Homo sapiens) (UniProt P33261); assay: qHTS Assay for Inhibitors and Substrates of Cytochrome P450 2C19 (AID 899); also: % is scaled to controls: 0 for no effect and ±100 for the full control effect; nearly all actives have a fitted effect of over 60% in size
How it was run: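 In 50mM KPO4, the reaction held 5nM enzyme and KM-level (10uM) Luciferin-H EGE; it ran 60 min at 37C after NADPH regeneration and a 10 min compound preincubation. Luminescence values were scaled to 57uM ketoconazole as complete inhibition.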

[23] = Confirmation and Secondary Assay for Modulators of Hemoglobin Beta Chain Splicing at IVS2 654 locus (AID 910);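 also: per-well total GFP intensity by laser scanning cytometry after 2-day treatment; % of control where 0% means no effect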
How it was run: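 HeLa cells stably carrying EGFP interrupted by mutant beta-globin IVS2-654 intron (CMV-driven) were treated with compound for 2 days at 37C; corrected splicing was scored as total peak GFP intensity per well (488 nm excitation, 500-520 nm emission).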

[24] = qHTS Assay for Identification of Small Molecule Agonists for Thrombopoietin (TPO) Signaling Pathway (AID 917); also: % is scaled to controls: 0 for no effect and ±100 for the full control effect
How it was run: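 IL-3-dependent murine pro-B Ba/F3 cells, stably transfected with human TPO receptor and GpIIb-promoter luciferase, are incubated 24 hrs at 37 C with test compound and 26 pM TPO; luciferase signal is read after 10 min at room temperature.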

[25] = Confirmation and Secondary Assay for Modulators of Hemoglobin Beta Chain Splicing at IVS2 705 locus (AID 930);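 also: HeLa cells stably expressing the EGFP-705 splicing reporter; GFP fluorescence per well restored by corrected splicing of the IVS2-705 intron in EGFP; % of control where 0% means no effect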
How it was run: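 HeLa IVS2-705 EGFP reporter cells, 500/well, compound 2 d at 37C; correct splicing yields fluorescent EGFP. Control: 500 nM antisense PNA. Read-out: total peak GFP intensity.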

[26] = molecular target: Muscarinic acetylcholine receptor M1 (Rattus norvegicus) (UniProt P08482); assay: qHTS Assay for Antagonists of Acetylcholine Muscarinic M1 Receptor: Kinetic Measurement of Intracellular Calcium Response (AID 943);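 also: Fluo-4 calcium signal as peak divided by basal fluorescence over 4 min; nearly all actives have a fitted effect of over 75% in size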
Sequence of Muscarinic acetylcholine receptor M1 (Rattus norvegicus) (P08482 whole entry, looked up): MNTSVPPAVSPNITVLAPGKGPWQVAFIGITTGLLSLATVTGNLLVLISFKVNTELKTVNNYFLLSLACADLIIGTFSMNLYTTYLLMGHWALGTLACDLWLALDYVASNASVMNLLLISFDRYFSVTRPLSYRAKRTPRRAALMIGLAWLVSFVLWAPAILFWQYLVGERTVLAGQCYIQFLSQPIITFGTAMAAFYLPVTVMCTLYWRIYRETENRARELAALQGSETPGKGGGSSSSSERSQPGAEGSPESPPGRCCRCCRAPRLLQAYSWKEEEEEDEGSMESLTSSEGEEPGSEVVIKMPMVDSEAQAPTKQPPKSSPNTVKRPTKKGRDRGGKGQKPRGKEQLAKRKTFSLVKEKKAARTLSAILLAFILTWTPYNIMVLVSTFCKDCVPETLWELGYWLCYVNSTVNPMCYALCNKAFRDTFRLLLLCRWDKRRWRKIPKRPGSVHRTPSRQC
How it was run: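 CHO cells stably expressing rat M1 were loaded with no-wash Fluo-4 dye for 1 h at 37C, pre-incubated 10 min with compound, then challenged with EC80 carbachol (100 nM final); kinetic calcium read 4 min, peak/basal ratio.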

[27] = molecular target: Muscarinic acetylcholine receptor M1 (Rattus norvegicus) (UniProt P08482); assay: qHTS Assay for Antagonists of Acetylcholine Muscarinic M1 Receptor: Measurement of IP-One Response (AID 944); also: nearly all actives have a fitted effect of over 75% in size
How it was run: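 CHO cells expressing rat M1 receptor, recovered overnight, were pre-incubated 10 min with compound, then stimulated 30 min with carbachol at EC80 (200 nM) in LiCl-containing buffer, pH 7.4. IP1 accumulation was read by HTRF (620/665 nm).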

[28] = molecular target: Pyruvate kinase (Leishmania mexicana) (UniProt Q27686); assay: qHTS Validation Assay for Inhibitors of Leishmania Mexicana Pyruvate Kinase (AID 945);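 also: 0% = DMSO only neutral control wells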
How it was run: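 Eight-point qHTS titrations; enzyme 0.2 nM LmPYK (E451W mutant); substrates 0.5 mM PEP, 0.1 mM ADP; 7 mM MgCl2; 1 h room temperature; PKLight luminescence normalized to neutral control.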

[29] = molecular target: Alpha-galactosidase A (Homo sapiens) (UniProt P06280); assay: Counterscreen for Glucocerebrosidase Inhibitors: qHTS Assay for Human alpha-Galactosidase at pH 4.5 (AID 992); also: 0% is about no effect
How it was run: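 Enzyme at 2 nM final was combined with compound (0.7 nM to 77 uM) and 80 uM 4-methylumbelliferyl alpha-D-galactopyranoside in 50 mM citric acid, 0.005% Tween-20, pH 4.5. After 20 min at room temperature, fluorescence was read (Ex 365/Em 440 nm); AC50 came from Hill fits.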

[30] = molecular target: alpha-glucosidase (Oryza sativa, rice) (UniProt Q653V4); assay: Counterscreen for Glucocerebrosidase Inhibitors: qHTS Assay for Rice alpha-Glucosidase at pH 5.0 (AID 997);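 also: 0% = full activity with enzyme and -100% = basal without enzyme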
How it was run: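 Rice alpha-glucosidase (4 nM final) with 400 uM 4-methylumbelliferyl-alpha-D-glucopyranoside in citrate buffer pH 5.0, 20 min at room temperature, stopped at pH 10; fluorescence 365/440 nm, compounds 0.7 nM–77 uM, AC50 from Hill fits.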

[31] = measured here: cell count channel max response
[32] = measured here: lipid channel max response

CN(C)CCCSC(=N)N
-5.95% and 13.8%: max response [7, 32]
inactive: activity change, negative = inhibition ([1]; at 17.2 µM (top of the series)) 2.97% | activity change, negative = inhibition [2] -13.3% | activity, negative = inhibition ([3]; at 17.2 µM (top of the series)) -1.52% | Potency [4] > 20.6 µM and > 46 µM | Potency [5] > 20.6 µM and > 46 µM | Potency [6] | activity change, negative = inhibition ([7]; at 25.7 µM (top of the series)) -2.91% | activity change, negative = inhibition ([7]; at 57.5 µM (top of the series)) 3.5% | Potency [8] | Potency [9] | Potency [10] | Potency [11] | Potency [12] | outcome [13] | outcome [14] | Potency [15]
-7.27% and -5.75%: max response [7, 31]

C=C[C@H](N)CCC(=O)O
3.82% and -3.83%: max response [7, 31]
inactive: activity change, negative = inhibition ([1]; at 17.2 µM (top of the series)) -1.55% | activity change, negative = inhibition ([1]; at 38 µM (top of the series)) 6.29% | Potency [16] | activity, negative = inhibition ([3]; at 17.2 µM (top of the series)) -1.55% | activity, negative = inhibition ([3]; at 38 µM (top of the series)) -14.6% | Potency [4] > 46 µM and > 20.6 µM | Potency [17] | Potency [6] | outcome [18] | Potency [19] | Potency [20] | Potency [21] | Potency [22] | outcome [23] | Potency [24] | outcome [25] | Potency [26] | Potency [27] | Potency [28] | outcome [29] | outcome [30] | activity change, negative = inhibition ([7]; at 25.7 µM (top of the series)) -2.99% | activity change, negative = inhibition ([7]; at 57.5 µM (top of the series)) -0.953% | Potency [9] | Potency [10] | Potency [11]
1.97% and -5.49%: max response [7, 32]
